{"source": "PubChem BioAssay AID1985", "about": "(Southern Research Specialized Biocontainment Screening …, 2009)", "note": "Out of some 2,300 compounds screened, about 1,000 (43%) were called active. No rule for the calls is given here. The set was probably picked from earlier hits. This is one part of the list. Entries with a potency or affinity are not part of this list."}
{"assay": "PhoP regulon inhibitor project modified counter assay, GFP fluorescence readout, dose response (AID 1985)", "conditions": "S. Typhi, 4 h; series mostly up to 150 µM"}
{"smiles": "CCn1nnnc1NCc1cccc(Cl)c1", "outcome": "inactive"}
{"smiles": "O=C(/C=C/c1ccc(Cl)cc1)NCCCn1ccnc1", "outcome": "inactive"}
{"smiles": "O=C(NCCCn1ccnc1)c1cc2c(ccc3ccccc32)o1", "outcome": "inactive"}
{"smiles": "Cc1noc(C)c1S(=O)(=O)N1CCC(Cc2ccccc2)CC1", "outcome": "inactive"}
{"smiles": "CC(C)(C)c1ccc(NC(=O)COc2ccc(-n3ccnc3)cc2)cc1", "outcome": "inactive"}
{"smiles": "Cc1nn(-c2ccccc2)c(C)c1/C=N/n1c(-c2ccc(C(C)(C)C)cc2)n[nH]c1=S", "outcome": "inactive"}
{"smiles": "CC1CCCC(NC(=O)COC(=O)CCSc2ccccc2)C1C", "note": "(stereo not drawn)", "outcome": "inactive"}
{"smiles": "O=C(Nc1ccccc1)C1=C(O)CC(c2ccc(Cl)cc2)N2CCN=C12", "note": "(stereo not drawn)", "outcome": "inactive"}
{"smiles": "CN(C)CCCN1c2ccccc2CCc2ccc(Cl)cc21", "outcome": "inactive"}
{"smiles": "CNCCC=C1c2ccccc2CCc2ccccc21", "outcome": "inactive"}
{"smiles": "c1cc(N2CCCC2)ccc1C(c1nnnn1C1CCCCC1)N1CCOCC1", "note": "(stereo not drawn)", "outcome": "inactive"}
{"smiles": "O=C(N/N=C/c1ccco1)c1cccc(NC(=O)c2cccc(Cl)c2)c1", "outcome": "inactive"}
{"smiles": "O=C(Nc1ccc2c(c1)OCCO2)C(=S)NCc1ccccc1", "outcome": "inactive"}
{"smiles": "Cc1cc(C)nc(SCC(=O)NCc2ccco2)n1", "outcome": "inactive"}
{"smiles": "Cc1ccccc1Cn1c(=O)n(CCCC(=O)NCc2ccco2)c(=O)c2ccccc21", "outcome": "inactive"}
{"smiles": "CC(C)CN1CCN(Cc2cnc(N3CCOCC3)s2)CC1CCO", "note": "(stereo not drawn)", "outcome": "inactive"}
{"smiles": "O=C(Nc1ccc(N2CCOCC2)c(Cl)c1)c1ccc(-n2cnnc2)cc1", "outcome": "inactive"}
{"smiles": "COc1ccc2nc(Nc3ccccc3)sc2c1", "outcome": "inactive"}
{"smiles": "COc1ccc2nc(NC(=O)Nc3ccccc3)sc2c1", "outcome": "inactive"}
{"smiles": "CCOc1ccc(N2CC(C(=O)OCC(=O)NCc3ccccc3)CC2=O)cc1", "note": "(stereo not drawn)", "outcome": "inactive"}
{"smiles": "CC(C)Oc1ccc(N2CC(C(=O)Nc3ccccc3F)CC2=O)cc1", "note": "(stereo not drawn)", "outcome": "inactive"}
{"smiles": "Cc1ccc(C)c(NC(=O)CCC(=O)N/N=C/c2cc([N+](=O)[O-])ccc2O)c1", "outcome": "inactive"}
{"smiles": "O=[N+]([O-])c1ccc2oc(C3CCCCC3)nc2c1", "outcome": "inactive"}
{"smiles": "CC(=O)Cc1nsc(NC(=O)c2csc3c2CCCC3)n1", "outcome": "inactive"}
{"smiles": "Oc1ccccc1-c1cc(C(F)(F)C(F)F)[nH]n1", "outcome": "inactive"}
{"smiles": "O=C(O)c1ccc(N2C(=O)CC(N3C(=O)/C(=C/c4ccc(Cl)cc4)SC3=S)C2=O)cc1", "note": "(stereo not drawn)", "outcome": "inactive"}
{"smiles": "CN1C(=O)/C(=C/c2cccc(Cl)c2)Sc2ccc(C(=O)N3CCCC3)cc21", "outcome": "inactive"}
{"smiles": "CC1CCN(c2c(NCc3ccc(C(=O)N4CCN(C5CCCCC5)CC4)cc3)c(=O)c2=O)CC1", "outcome": "inactive"}
{"smiles": "Cc1cccc(NC(=O)c2sc3nc(-c4ccccc4)cn3c2C)n1", "outcome": "inactive"}
{"smiles": "Cc1cc[n+](CC(=O)c2ccc(NC(=O)c3ccccc3)cc2)cc1", "outcome": "inactive"}
{"smiles": "COc1cccc(N2CCN(C(=S)NCc3ccco3)CC2)c1", "outcome": "inactive"}
{"smiles": "COc1ccc(OC)c(-c2cc(C(=O)Nc3ccc(F)cc3F)no2)c1", "outcome": "inactive"}
{"smiles": "N#Cc1nc(COc2ccc(Br)cc2)oc1NCCCn1ccnc1", "outcome": "inactive"}
{"smiles": "Cc1cc(C)c2sc(N(CCCN(C)C)C(=O)COc3ccc(Cl)cc3)nc2c1", "outcome": "inactive"}
{"smiles": "Cc1cccc(CSCCNC(=O)COc2ccc(Cl)cc2)c1", "outcome": "inactive"}
{"smiles": "CN(C)CCN(C(=O)C1=COCCO1)c1nc2ccc(Cl)cc2s1", "outcome": "inactive"}
{"smiles": "COc1ccc2nc(N(CCN(C)C)C(=O)/C=C/c3cccs3)sc2c1", "outcome": "inactive"}
{"smiles": "COc1ccccc1C1CN(c2ccc(F)cc2F)N=C1c1cccs1", "note": "(stereo not drawn)", "outcome": "inactive"}
{"smiles": "Cc1ccc(S(=O)(=O)N2CCOCC2)cc1NC(=O)CSc1nc(N)cc(=O)[nH]1", "outcome": "inactive"}
{"smiles": "C=CCN1C(=O)C(O)(CC(=O)c2c(C)n[nH]c2C)c2cc(Br)ccc21", "note": "(stereo not drawn)", "outcome": "inactive"}
{"smiles": "Cc1nc(N=Nc2ccc(O)cc2)n[nH]1", "outcome": "inactive"}
{"smiles": "O=C(Cn1cc(/C=C\\[N+](=O)[O-])c2ccccc21)Nc1ccccc1", "outcome": "inactive"}
{"smiles": "Cc1cc(C)nc(/N=C(\\N)Nc2ccc(SC(F)F)cc2)n1", "outcome": "inactive"}
{"smiles": "CC(C)(C)n1nc2c(c1NC(=O)Cc1cccs1)CSC2", "outcome": "inactive"}
{"smiles": "CC1(NC(=O)NCCCCCCNC(=O)NC2(C)CCS(=O)(=O)C2)CCS(=O)(=O)C1", "note": "(stereo not drawn)", "outcome": "inactive"}
{"smiles": "Nc1ncnc2nc(SCC(=O)Nc3cccc(C(F)(F)F)c3)[nH]c12", "outcome": "inactive"}
{"smiles": "O=C(Nc1ccc2[nH]c(=S)sc2c1)Nc1ccccc1F", "outcome": "inactive"}
{"smiles": "c1cnc2nc(-c3ccc4c(c3)OCO4)cn2c1", "outcome": "inactive"}
{"smiles": "Clc1ccc(Cn2cccc2C2=NCCO2)cc1", "outcome": "inactive"}
{"smiles": "CN1CCN(c2nc(Nc3ccc(F)cc3)nc(Nc3ccc(F)cc3)n2)CC1", "outcome": "inactive"}
{"smiles": "COc1ccc(S(=O)(=O)N[C@H](C(=O)N2CC[C@@]3(O)CCCC[C@H]3C2)c2ccccc2)cc1", "outcome": "inactive"}
{"smiles": "CCN(CC)CCOC(=O)c1cc(Cl)c(N)cc1OC", "outcome": "inactive"}
{"smiles": "O=C(/C=C/c1ccc(O)cc1)c1ccccc1", "outcome": "inactive"}
{"smiles": "CCc1c(C)n([O-])c2c([n+]1=O)CCCCC2", "outcome": "inactive"}
{"smiles": "COc1ccc(N(CC(=O)N2c3ccccc3CC2C)S(=O)(=O)c2c(C)noc2C)cc1", "note": "(stereo not drawn)", "outcome": "inactive"}
{"smiles": "N#Cc1c(/N=C/c2cccs2)sc2c1CCCCC2", "outcome": "inactive"}
{"smiles": "Cc1cc(C)cc(CSc2nnc(C)c(=O)[nH]2)c1", "outcome": "inactive"}
{"smiles": "COc1cccc(CNC(=O)C2CCN(S(=O)(=O)c3ccc(C)cc3)CC2)c1", "outcome": "inactive"}
{"smiles": "CC(=O)NC(c1ccc(Cl)cc1Cl)c1ccc2cccnc2c1O", "note": "(stereo not drawn)", "outcome": "inactive"}
{"smiles": "Cc1ccc(Cn2c(=N)c(C(=O)NCCN3CCOCC3)cc3c(=O)n4ccccc4nc32)cc1", "outcome": "inactive"}
{"smiles": "COc1cc2[nH]c(=O)n(Cc3ccc(C(=O)N4CCC(N5CCCCC5)CC4)cc3)c(=O)c2cc1OC", "outcome": "inactive"}
{"smiles": "O=C(c1cc2c(s1)-c1ccccc1OC2)N1CCc2ccccc2C1", "outcome": "inactive"}
{"smiles": "CNC[C@@H](CC1CCCCC1)NC[C@H](CC(C)C)NCCc1cccc(C(F)(F)F)c1", "outcome": "inactive"}
{"smiles": "CS(=O)(=O)N1CC(C(=O)NC2CC2)Oc2ccc(Cl)cc21", "note": "(stereo not drawn)", "outcome": "inactive"}
{"smiles": "CCCSc1nc2cc(OC)c(OC)cc2c(=N)n1CCCN1CCOCC1", "outcome": "inactive"}
{"smiles": "CC(C)(C)NC(=O)c1ccc2c3c(cccc13)CC2", "outcome": "inactive"}
{"smiles": "O=C(CSc1nnnn1C1CCCCC1)N1CCCC1", "outcome": "inactive"}
{"smiles": "COCCn1nnnc1C(c1cccc(OC)c1OC)N1CCN(C2CCCCC2)CC1", "note": "(stereo not drawn)", "outcome": "inactive"}
{"smiles": "CC(C)OC(=O)c1cccc(C(=O)Oc2ccc(Br)cc2)n1", "outcome": "inactive"}
{"smiles": "O/N=C/C1=C(Cl)c2ccccc2CC1", "outcome": "inactive"}
{"smiles": "CCOc1ccc(Cl)cc1/C=N/O", "outcome": "inactive"}
{"smiles": "CCOC(=O)Cn1c(=O)oc2cc(S(=O)(=O)NCC3CCCO3)ccc21", "note": "(stereo not drawn)", "outcome": "inactive"}
{"smiles": "CCOC(=O)C(NC(C)=O)(OCc1ccc(F)cc1)C(F)(F)F", "note": "(stereo not drawn)", "outcome": "inactive"}
{"smiles": "Cc1nn(Cc2ccccc2Cl)c2sc(C(=O)Nc3ccccc3N3CCOCC3)cc12", "outcome": "inactive"}
{"smiles": "O=C1SC(c2ccccc2)=C/C1=C\\N1CCCCC1", "outcome": "inactive"}
{"smiles": "CC(C)C(NS(=O)(=O)c1cccc2nsnc12)C(=O)N1CCn2c1nc1ccccc12", "note": "(stereo not drawn)", "outcome": "inactive"}
{"smiles": "Nc1[nH]c(=O)ncc1F", "outcome": "inactive"}
{"smiles": "O=C1c2cccnc2C(=O)N1c1ccccc1-c1ccccc1", "outcome": "inactive"}
{"smiles": "Cc1ccc(-n2c(=O)c3sccc3n(CC(=O)NC3CCCCC3)c2=O)cc1", "outcome": "inactive"}
{"smiles": "Cc1ccc2c(c1)c1c(n2CC(O)CN2CCC(C)CC2)CCCC1", "note": "(stereo not drawn)", "outcome": "inactive"}
{"smiles": "C[N+]1(C)C2CCC1CC(OC(=O)c1ccccc1)C2", "note": "(stereo not drawn)", "outcome": "inactive"}
{"smiles": "CCN(CC)C(=O)C1CCN(Cc2ccc(Br)cc2)CC1", "outcome": "inactive"}
{"smiles": "COCCNC(=O)c1cccc(OC2CCN(Cc3ccccc3C)CC2)c1", "outcome": "inactive"}
{"smiles": "N=c1c(C(=O)NCC2CCCO2)cc2c(=O)n3ccccc3nc2n1Cc1ccc(Cl)cc1", "note": "(stereo not drawn)", "outcome": "inactive"}
{"smiles": "CCOc1ccc(NC(=O)CN(C)S(=O)(=O)c2cccs2)cc1", "outcome": "inactive"}
{"smiles": "Cc1ncc(CC(=O)n2cc(C(=O)c3cc(F)ccc3O)cn2)s1", "outcome": "inactive"}
{"smiles": "CN(C)C(=O)CC12CC3CC(C1)CC(CC(=O)N(C)C)(C3)C2", "outcome": "inactive"}
{"smiles": "Nc1cc2c3c(cccc3c1)C(=O)N(CCN1CCCC1)C2=O", "outcome": "inactive"}
{"smiles": "CC[C@H](C)[C@@H](CN[C@H](C)CNC)NCCC(c1ccccc1)c1ccccc1", "outcome": "inactive"}
{"smiles": "O=C(Cn1c(=O)oc2ccccc21)N1CCN(c2ccc(N3CCOCC3)nn2)CC1", "outcome": "inactive"}
{"smiles": "CCn1c(O)c(N=NC(=O)CNC(=O)/C=C/c2ccco2)c2ccccc21", "outcome": "inactive"}
{"smiles": "Cc1c(CCN)ccc2c1[nH]c1ccccc12", "outcome": "inactive"}
{"smiles": "O=C(N/N=C/c1c(Cl)nc2ccccn2c1=O)c1cccnc1", "outcome": "inactive"}
{"smiles": "Cc1c(C=O)c2ccccn2c1C(=O)c1ccccc1", "outcome": "inactive"}
{"smiles": "Oc1ccc(-c2nc3ncccn3c2Nc2ccc3c(c2)OCCO3)cc1", "outcome": "inactive"}
{"smiles": "CC(C)CC(c1nnnn1Cc1ccco1)N1CCN(c2cccc(Cl)c2)CC1", "note": "(stereo not drawn)", "outcome": "inactive"}
{"smiles": "COc1cccc(C2=NO[C@@H]3C(=O)N(Cc4ccccc4)C(=O)[C@H]23)c1OC", "outcome": "inactive"}
{"smiles": "CCOC(=O)/C=C1/N(C)c2ccccc2C1(C)C", "outcome": "inactive"}
{"smiles": "COc1ccc(/C=N/NC2=NCCCCC2)c(OC)c1", "outcome": "inactive"}
{"smiles": "Cc1cc(N/N=C/c2ccc(F)cc2)nc(NCc2ccccc2)n1", "outcome": "inactive"}
{"smiles": "COc1ccc(/C=N/Nc2cc(C)nc3ccccc23)cc1", "outcome": "inactive"}
{"smiles": "CC(Oc1ccc(/C=N/NC(=O)Cc2cccc3ccccc23)cc1)C(=O)O", "note": "(stereo not drawn)", "outcome": "inactive"}
{"smiles": "Cc1ccc(N/N=C/c2ccncc2)cc1", "outcome": "inactive"}
{"smiles": "CCOC(=O)c1c(C)sc2c1N(C(C)=O)c1cc(Cl)ccc1S2", "outcome": "inactive"}
{"smiles": "CCCC1(c2ccccc2)NC(=O)N(CC(=O)Nc2ccccc2C(F)(F)F)C1=O", "note": "(stereo not drawn)", "outcome": "inactive"}
{"smiles": "O=C1C2C3C=CC(CC3)C2C(=O)N1/N=C/c1ccc(O)cc1", "note": "(stereo not drawn)", "outcome": "inactive"}
{"smiles": "CCN(CC)S(=O)(=O)c1ccc(/C(O)=C(\\C#N)c2nc3ccccc3n2C)cc1", "outcome": "inactive"}
{"smiles": "Cn1c(-c2ccc(CN3CCCCC3)o2)nc2ccccc21", "outcome": "inactive"}
{"smiles": "COc1ccc(CNc2nc3ccccc3n2C)c(O)c1", "outcome": "inactive"}
{"smiles": "CCN(CC)CCn1c(NCc2cc(OC)ccc2OC)nc2ccccc21", "outcome": "inactive"}
{"smiles": "CC1(C)N=C(N)NC(Nc2cccc(Br)c2)=N1", "outcome": "inactive"}
{"smiles": "Cc1cccc(NS(=O)(=O)c2ccc3c(c2)OCCO3)c1", "outcome": "inactive"}
{"smiles": "CCN(CC)CC#CC(C)OCOCC#CCOC", "note": "(stereo not drawn)", "outcome": "inactive"}
